Results on 31 compounds are retold here after ChEMBL document CHEMBL2218924, “A broad activity screen in support of a chemogenomic map for kinase signalling research and drug discovery” (Biochem J, 2013).

In the first experiment the target is Macrophage-stimulating protein receptor (Homo sapiens) (UniProt Q04912). The following applies: at 1 µM.
Macrophage-stimulating protein receptor (Homo sapiens), sequence (Q04912 25-304 limits assumed): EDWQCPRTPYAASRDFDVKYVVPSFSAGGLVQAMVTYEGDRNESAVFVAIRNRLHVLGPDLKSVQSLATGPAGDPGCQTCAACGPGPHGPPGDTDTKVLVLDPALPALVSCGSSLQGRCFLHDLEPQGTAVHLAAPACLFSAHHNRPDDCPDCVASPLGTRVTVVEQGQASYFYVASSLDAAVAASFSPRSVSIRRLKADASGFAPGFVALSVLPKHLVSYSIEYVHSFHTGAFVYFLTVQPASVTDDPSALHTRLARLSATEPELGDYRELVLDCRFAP
Macrophage-stimulating protein receptor (Homo sapiens), sequence (Q04912 310-1400 limits assumed): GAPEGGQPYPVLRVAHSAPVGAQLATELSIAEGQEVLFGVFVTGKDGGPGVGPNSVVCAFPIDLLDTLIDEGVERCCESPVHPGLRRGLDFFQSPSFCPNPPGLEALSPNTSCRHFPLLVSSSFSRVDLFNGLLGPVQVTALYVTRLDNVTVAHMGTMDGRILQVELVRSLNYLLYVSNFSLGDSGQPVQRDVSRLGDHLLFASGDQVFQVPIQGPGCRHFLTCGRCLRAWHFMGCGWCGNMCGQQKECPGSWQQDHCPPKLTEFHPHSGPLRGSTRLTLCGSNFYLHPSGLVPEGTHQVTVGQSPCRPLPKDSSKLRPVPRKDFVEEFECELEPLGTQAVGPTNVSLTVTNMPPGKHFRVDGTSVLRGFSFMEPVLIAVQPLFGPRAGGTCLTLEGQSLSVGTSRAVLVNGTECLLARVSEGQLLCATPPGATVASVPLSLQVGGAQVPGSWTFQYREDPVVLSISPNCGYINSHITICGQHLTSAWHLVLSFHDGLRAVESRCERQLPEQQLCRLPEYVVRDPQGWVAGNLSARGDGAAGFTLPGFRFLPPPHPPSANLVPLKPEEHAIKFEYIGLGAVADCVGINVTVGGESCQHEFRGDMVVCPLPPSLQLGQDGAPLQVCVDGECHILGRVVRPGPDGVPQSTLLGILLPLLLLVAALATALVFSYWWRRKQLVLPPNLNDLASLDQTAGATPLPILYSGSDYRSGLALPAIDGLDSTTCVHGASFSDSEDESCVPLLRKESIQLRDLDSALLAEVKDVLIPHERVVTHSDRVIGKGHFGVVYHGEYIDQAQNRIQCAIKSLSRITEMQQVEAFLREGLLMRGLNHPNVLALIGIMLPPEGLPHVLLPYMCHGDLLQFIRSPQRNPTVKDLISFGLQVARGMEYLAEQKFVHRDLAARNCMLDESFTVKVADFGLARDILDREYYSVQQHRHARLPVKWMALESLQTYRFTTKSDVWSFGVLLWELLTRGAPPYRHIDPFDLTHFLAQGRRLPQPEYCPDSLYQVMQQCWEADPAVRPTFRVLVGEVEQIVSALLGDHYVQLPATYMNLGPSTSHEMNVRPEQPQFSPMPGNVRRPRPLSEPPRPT
As to `COc1cc2ncnc(Nc3ccc(NC(=O)c4ccccc4)cc3)c2cc1OC`, the residual activity is 87%.

Turning to `CCN(CC)C(=O)c1ccc(Nc2nc(OCC3CCCCC3)c3nc[nH]c3n2)cc1`, the residual activity came out at 72%.

For the compound `Cc1ccc(S(=O)(=O)/C=C/C#N)cc1`, the residual activity was 80%.

As for `Oc1n[nH]c2nnc(-c3c(-c4ccccc4)nn4ccccc34)cc12`, the residual activity was 70%.

In the case of `Cc1nc(-c2ccccc2)c(-c2ccncc2)o1`, the residual activity is 87%.

On to `Oc1ccc(-c2nc(-c3ccc(F)cc3)c(-c3ccncc3)[nH]2)cc1`, for which the residual activity amounted to 84%.

On to `COc1cc2ncnc(Nc3ccc(O)c(Br)c3)c2cc1OC`, for which the residual activity worked out at 90%.

As for `CO[C@H]1C[C@@H]2CC[C@@H](C)[C@@](O)(O2)C(=O)C(=O)N2CCCC[C@H]2C(=O)O[C@H]([C@H](C)C[C@@H]2CC[C@@H](O)[C@H](OC)C2)CC(=O)[C@H](C)/C=C(\C)[C@@H](O)[C@@H](OC)C(=O)[C@H](C)C[C@H](C)/C=C/C=C/C=C/1C`, the residual activity was determined as 99%.

Take `Cn1cnc2cc3c(Nc4cccc(Br)c4)ncnc3cc21`: the residual activity was 88%.

For the compound `O=C1NC(=O)c2cc(Nc3ccc(F)cc3)c(Nc3ccc(F)cc3)cc21`, the residual activity amounted to 104%.

Consider `CN(C)CCCn1cc(C2=C(c3c[nH]c4ccccc34)C(=O)NC2=O)c2ccccc21`, for which the residual activity was determined as 102%.

As for `O=C1NC(=O)/C(=C\c2ccc3nccnc3c2)S1`, the residual activity amounted to 88%.

As to `CO[C@@H]1[C@H](N(C)C(=O)c2ccccc2)C[C@H]2O[C@]1(C)n1c3ccccc3c3c4c(c5c6ccccc6n2c5c31)C(=O)NC4`, the residual activity was determined as 47%.

`COc1ccc(OC)c2c(=S)c3ccccc3[nH]c12`: the residual activity was 69%.

With `CC#CC(=O)Nc1cc2c(Nc3ccc(F)c(Cl)c3)ncnc2cn1`, the residual activity is 101%.

For the compound `O=C1Nc2ccccc2/C1=C1/Nc2ccccc2/C1=N\OCCC(O)CO` (stereo not given), the residual activity came to 75%.

Turning to `c1ccc(-c2n[nH]c3c2oc2ccccc23)cc1`, the residual activity amounted to 58%.

Consider `Cc1cncc2cccc(S(=O)(=O)N3CCCN(C(=O)CN)C[C@H]3C)c12`, for which the residual activity came out at 89%.

Turning to `CO[C@H]1[C@@H](OC)C[C@H](C)[C@@H](OC)C2=CC(=O)C=C(NC(=O)/C(C)=C/C=C/[C@H](OC)[C@@H](OC(N)=O)/C(C)=C/[C@@H]1C)C2=O`, the residual activity is 85%.

As for `Oc1ccc(Nc2nc(-c3ccc(Cl)cc3)cs2)cc1`, the residual activity amounted to 95%.

Regarding `COc1cc2ncnc(Nc3ccc(Oc4ccccc4)cc3)c2cc1OC`, the residual activity turned out to be 92%.

Regarding `COc1cc2ncc(-c3ccccc3)nc2cc1OC`, the residual activity worked out at 98%.

In the case of `Cc1cc(Nc2nc(-c3ccccc3)nc3ccccc23)n[nH]1`, the residual activity turned out to be 79%.

On to `Nc1n[nH]c2nnc(-c3c(-c4ccccc4)nn4ccccc34)cc12`, for which the residual activity is 66%.

With `O=C1Nc2ccc(Br)cc2/C1=C\c1cc2c([nH]1)CCCC2`, the residual activity was 116%.

Consider `Ic1cccc(CSc2nnc(-c3ccncc3)o2)c1`, for which the residual activity is 81%.

Turning to `O=c1c2ccccc2[nH]c(=S)n1CCN1CCC(=C(c2ccc(F)cc2)c2ccc(F)cc2)CC1`, the residual activity came out at 72%.

With `Cc1ccc(NC2=CC(=O)c3sc(C)nc3C2=O)cc1`, the residual activity is 79%.

Consider `COc1cc2ncnc(N3CCN(C(=O)Nc4ccc(Oc5ccccc5)cc4)CC3)c2cc1OC`, for which the residual activity was determined as 74%.

For a further experiment the target is unchanged. The following applies: at 10 µM.
As to `COc1cc2ncnc(Nc3ccc(NC(=O)c4ccccc4)cc3)c2cc1OC`, the residual activity was 74%.

Take `CCN(CC)C(=O)c1ccc(Nc2nc(OCC3CCCCC3)c3nc[nH]c3n2)cc1`: the residual activity worked out at 42%.

Take `Cc1ccc(S(=O)(=O)/C=C/C#N)cc1`: the residual activity was 91%.

Regarding `Oc1n[nH]c2nnc(-c3c(-c4ccccc4)nn4ccccc34)cc12`, the residual activity was 53%.

As for `Cc1nc(-c2ccccc2)c(-c2ccncc2)o1`, the residual activity is 96%.

On to `Oc1ccc(-c2nc(-c3ccc(F)cc3)c(-c3ccncc3)[nH]2)cc1`, for which the residual activity came to 68%.

Regarding `COc1cc2ncnc(Nc3ccc(O)c(Br)c3)c2cc1OC`, the residual activity came to 50%.

With `CO[C@H]1C[C@@H]2CC[C@@H](C)[C@@](O)(O2)C(=O)C(=O)N2CCCC[C@H]2C(=O)O[C@H]([C@H](C)C[C@@H]2CC[C@@H](O)[C@H](OC)C2)CC(=O)[C@H](C)/C=C(\C)[C@@H](O)[C@@H](OC)C(=O)[C@H](C)C[C@H](C)/C=C/C=C/C=C/1C`, the residual activity came to 80%.

As for `Cn1cnc2cc3c(Nc4cccc(Br)c4)ncnc3cc21`, the residual activity turned out to be 64%.

On to `O=C1NC(=O)c2cc(Nc3ccc(F)cc3)c(Nc3ccc(F)cc3)cc21`, for which the residual activity is 76%.

For the compound `CN(C)CCCn1cc(C2=C(c3c[nH]c4ccccc34)C(=O)NC2=O)c2ccccc21`, the residual activity is 87%.

Take `O=C1NC(=O)/C(=C\c2ccc3nccnc3c2)S1`: the residual activity is 76%.

`CO[C@@H]1[C@H](N(C)C(=O)c2ccccc2)C[C@H]2O[C@]1(C)n1c3ccccc3c3c4c(c5c6ccccc6n2c5c31)C(=O)NC4`: the residual activity was found to be 56%.

`COc1ccc(OC)c2c(=S)c3ccccc3[nH]c12`: the residual activity amounted to 82%.

As for `CC#CC(=O)Nc1cc2c(Nc3ccc(F)c(Cl)c3)ncnc2cn1`, the residual activity is 76%.

`O=C1Nc2ccccc2/C1=C1/Nc2ccccc2/C1=N\OCCC(O)CO` (stereo not given): the residual activity was 61%.

For the compound `c1ccc(-c2n[nH]c3c2oc2ccccc23)cc1`, the residual activity was 73%.

Consider `Cc1cncc2cccc(S(=O)(=O)N3CCCN(C(=O)CN)C[C@H]3C)c12`, for which the residual activity was 70%.

As to `C[C@@H](N)[C@H]1CC[C@H](C(=O)Nc2ccncc2)CC1`, the residual activity was 101%.

Turning to `N#CC(C#N)=C(N)/C(C#N)=C/c1ccc(O)cc1`, the residual activity was 100%.

Turning to `CO[C@H]1[C@@H](OC)C[C@H](C)[C@@H](OC)C2=CC(=O)C=C(NC(=O)/C(C)=C/C=C/[C@H](OC)[C@@H](OC(N)=O)/C(C)=C/[C@@H]1C)C2=O`, the residual activity is 85%.

In the case of `Oc1ccc(Nc2nc(-c3ccc(Cl)cc3)cs2)cc1`, the residual activity is 106%.

In the case of `COc1cc2ncnc(Nc3ccc(Oc4ccccc4)cc3)c2cc1OC`, the residual activity stood at 59%.

`COc1cc2ncc(-c3ccccc3)nc2cc1OC`: the residual activity is 92%.

In the case of `Cc1cc(Nc2nc(-c3ccccc3)nc3ccccc23)n[nH]1`, the residual activity was determined as 54%.

`Nc1n[nH]c2nnc(-c3c(-c4ccccc4)nn4ccccc34)cc12`: the residual activity stood at 42%.

For the compound `O=C1Nc2ccc(Br)cc2/C1=C\c1cc2c([nH]1)CCCC2`, the residual activity was found to be 84%.

For `Ic1cccc(CSc2nnc(-c3ccncc3)o2)c1`, the residual activity turned out to be 78%.

Take `O=c1c2ccccc2[nH]c(=S)n1CCN1CCC(=C(c2ccc(F)cc2)c2ccc(F)cc2)CC1`: the residual activity stood at 78%.

As for `Cc1ccc(NC2=CC(=O)c3sc(C)nc3C2=O)cc1`, the residual activity was determined as 81%.

As to `COc1cc2ncnc(N3CCN(C(=O)Nc4ccc(Oc5ccccc5)cc4)CC3)c2cc1OC`, the residual activity amounted to 20%.
